Compound activity from PubChem.
Shown is part of a subset that was picked to be rich in hits.
CHX counter = counter-screen for Shiga toxin inhibitors: cycloheximide protein synthesis inhibition; cell reporter, cycloheximide protein synthesis inhibition counterscreen; max response, %; 300,000 tested, 12% active; AID 2314; in the data active = max response mostly above about 13%, no sharp cut-off; inactive = mostly below about 14%; also: read at 38.3 µM for the half of the compounds with a filed dose; 0% is about no effect
Marburg entry inh = inhibitors of Marburg virus binding or cell entry; Marburg virus pseudotyped entry inhibition, cell reporter; Potency, µM (highest dose often 37.8 µM), for inactives: top-dose activity change, negative = inhibition, hits mostly inhibitors; 300,000 tested, 1.8% active; AID 540276; calls by dose curve; tested in HEK293 cells; also: potency is read from the fitted curve at half-maximal effect; % is scaled to controls: 0 for no effect and ±100 for the full control effect
Shiga toxin inh = Shiga toxin inhibition. inhibition, % at 38.7 µM. Vero cells, Shiga toxin protein synthesis inhibition reporter. 290,000 tested, 9.2% active. AID 2315; in the data active = inhibition mostly above about 28%, no sharp cut-off; inactive = mostly below about 43%; also: 0% is about no effect
Lassa entry inh = blocks Lassa virus binding to or entry into cells. Potency, µM (doses to about 37.9 µM), for inactives: top-dose activity change, negative = inhibition, hits mostly inhibitors. Lassa virus pseudotype entry inhibition, cell reporter. 300,000 tested, 1.2% active; calls by dose curve; tested in HEK293 cells; also: potency is read from the fitted curve at half-maximal effect; % is scaled to controls: 0 for no effect and ±100 for the full control effect; nearly all actives have a fitted effect of over 50% in size
VACV mCherry inh = inhibitors of vaccinia virus infection (mCherry reporter signal); Vaccinia virus mCherry reporter infection, fluorescence; Potency, µM (doses to about 36.5 µM), without a hit: at the top dose activity change, negative = inhibition, usual class: inhibitors; 310,000 tested, 0.63% active; calls by dose curve; tested in A549 cells; also: potency is read from the fitted curve at half-maximal effect; % is scaled to controls: 0 for no effect and ±100 for the full control effect; nearly all actives have a fitted effect of over 35% in size
VACV Venus inh = inhibitors of vaccinia virus (Venus reporter). Vaccinia virus Venus reporter expression, fluorescence. AID 720580. 330,000 tested, 0.46% active. Potency, µM (top dose mostly 36.5 µM), for inactives: at the top dose activity change, negative = inhibition, hits mostly inhibitors; calls by dose curve; tested in A549 cells; also: potency is read from the fitted curve at half-maximal effect; % is scaled to controls: 0 for no effect and ±100 for the full control effect; nearly all actives have a fitted effect of over 30% in size
* hit, by the source's call; i = inactive; ? = inconclusive; . = not tested or not shown; [ ] = remark or other dose.

SMILES | CHX counter | Marburg entry inh | Shiga toxin inh | Lassa entry inh | VACV mCherry inh | VACV Venus inh
COc1ccccc1N1CCN(C(=O)c2cc3ccc4ccc(C)[nH]c4c3n2)CC1 | . | . | . | -17%[46.1 µM] | -10% | -3%
CC(=O)Nc1ccc(NC(=O)Nc2cccc(Cl)c2)cc1 | 27* | . | 50* | . | . | .
Cc1cc(NC(=O)C2CC2)ccc1NC(=O)c1cccs1 | 10 | ? | 21 | ? | 8% | -18%
COc1cc(NC(=S)N2CCc3ccccc3C2)cc(OC)c1 | 9 | ? | 39 | 14%[46.1 µM] | -2% | -3%
CCN(CC)c1ccc(/C=N/NC(=O)c2cc3ccccc3[nH]2)cc1 | 20* | . | 28 | . | . | .
COc1ccc(-c2nn3ncccc3c2-c2ccnc(Nc3cccc(C(F)(F)F)c3)n2)cc1 | . | . | . | 25µM* | . | .
CC(C)(C)Cc1nnc(NC(=O)c2ccc3c(c2)OCO3)s1 | 44* | 12%[46.1 µM] | 48* | 13% | i | -9%
Cc1ccccc1OCCC(=O)OCC(=O)Nc1ccc(N2CCOCC2)cc1 | 14* | 1% | 12 | -19% | -13% | -2%
CN1CCCN(C(=O)CNC(=O)c2ccccc2F)CC1 | . | 1% | . | 1% | -10% | -15%
CCn1c(=O)c2cc(C(=O)N(CC(C)C)CC(C)C)sc2c2ccccc21 | . | ? | . | 15%[46.1 µM] | -15% | -10%
CN1C[C@@H](O)[C@@H](O)[C@@H](O)[C@@H]1CO | . | 22% | . | . | . | .
COc1ccccc1CCNS(=O)(=O)CCNC(=O)c1ccccc1 | . | 1% | . | 3% | -24% | -13%
COc1cc(/C=C2/C(=N)N3N=C(C(C)C)SC3=NC2=O)ccc1OS(=O)(=O)c1ccccc1 | 8.7* | ? | 49 | 2%[46.1 µM] | -6% | -2%
Cc1ccoc1C(=O)N1CCCC(CCC(=O)N2CCN(c3ccccn3)CC2)C1 (configuration not stated) | 1 | ? | -5 | 0% | -8% | -8%
O=C(Cn1cc(C(F)(F)F)cc(Cl)c1=O)NCc1ccccc1 | 44* | ? | 73* | ? | -9% | -10%
Nc1nnnn1/N=C/c1ccccc1O | . | 2% | . | 16% | -18% | -12%
COc1ccc(C(=O)Nc2nc3cc4c(cc3s2)OCCO4)c(OC)c1 | 24* | . | 80* | . | . | .
COc1cccc(NC(=O)CN(C)C(=O)c2cc(S(=O)(=O)NCc3ccccc3)ccc2C)c1 | 7 | -21% | -18 | 0% | i | -17%
Cc1ccc(N2C(=O)c3ccccc3NC2C(C)Cc2ccc3c(c2)OCO3)cc1 (configuration not stated) | 18* | ? | 48* | -26% | . | .
O=C(Nc1ccon1)c1ccc(Cl)s1 | 15* | -3% | 15 | 3% | i | -13%
Oc1ccc(-c2nnc(-c3ccc(O)cc3)nn2)cc1 | 26* | ? | 25 | ? | 1% | -1%
O=C(c1ccc(Cl)cc1)c1cnc(Nc2ccccc2Cl)s1 | 50* | ? | 120* | -2% | . | .
CC1CCN(Cc2nnc(-c3cccc(Br)c3)o2)CC1 | 34* | 5%[46.1 µM] | 32* | -5%[46.1 µM] | -10% | -12%
CC1(C)CC(=O)C2=C(C1)Oc1nc3ccccc3cc1C2C(C#N)C#N (configuration not stated) | -1 | ? | -3 | 16µM* | ? | 11µM*
CC(C)c1nc2ccc(NC(=O)C34CC5CC(CC(C5)C3)C4)cc2[nH]1 | 20* | ? | 48 | 20% | i | -20%
O=C(Nc1ccc(Br)cc1)C1CC(c2c(F)cccc2Cl)=NO1 (configuration not stated) | 13* | . | 16 | . | . | .
COC(=O)c1cc(S(=O)(=O)N2CCN(c3cccc(OC)c3)CC2)cn1C | -5 | -6%[46.1 µM] | 11 | 0%[46.1 µM] | i | -8%
CCOC(=O)c1ccc(OCc2nc(-c3cccs3)no2)cc1 | 16* | 26% | 33 | ? | i | -11%
Cc1nn(-c2ccccc2)c(C)c1C(=O)OCC(N)=O | -1 | . | -11 | . | . | .
